Screening data as filed in PubChem.
IL-1B inflam inh: qHTS for Inhibitors of Inflammasome Signaling: IL-1-beta AlphaLISA Primary Screen. THP-1 LPS/ATP IL-1B secretion, AlphaLISA, 16 h; active compounds read low. activity change, % at 57.5 µM. 360,000 compounds, 4.7% hits; in the data active means activity change below about -50%; inconclusive means mostly about -30% to -49%; further: on the % scale 0 is the no-effect control and ±100 the full control effect
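Secreted IL-1B measured by AlphaLISA bead assay after 16 h compound exposure of THP-1 cells; compounds (final up to 57.5 uM) added 1 h before LPS (250 ng/mL) and ATP (1.25 mM) stimulation; lower signal means less secretion.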
Chronic BCR inh: qHTS Assay to Find Inhibitors of Chronic Active B-Cell Receptor Signaling; ABC-DLBCL IkBa-CBG/CBR reporter, luminescence ratio, 4 h; Potency, µM (top dose mostly 46.1 µM), inactives show at the top dose activity change, negative = inhibition, actives largely listed as inhibitors; 340,000 compounds, 0.05% hits; active means well fitted inhibition curve with a large enough effect in the signal ratio, with a control signal flat, not every such curve was filed as active; inconclusive means small, poorly fitted or top-dose-only effect, or effect the other way, or a change in a side signal; the % refers to the signal ratio;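 further: potency means the concentration at half of the fitted maximal effect; plate controls were basal doxycycline-induced cells for no effect and cells given 10 µM MG132 for full effect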
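Compounds up to 46 uM were incubated four hours with TMD8 cells whose green CBG68 luciferase is fused to IkappaBalpha; red CBR luminescence normalised the signal, and concentration-effect curves were fitted to fusion, red and ratio data.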
DT40 TDP1 CPT: qHTS for Inhibitors of human tyrosyl-DNA phosphodiesterase 1 (TDP1): qHTS in cells in presence of CPT; chicken DT40 Tdp1-/-;hTDP1 cells + 20 nM CPT, ATP luminescence, 48 h; Potency, µM (series often up to 46.2 µM), without a hit: at the highest dose activity change, negative = growth inhibition, usual class: inhibitors; 420,000 compounds, 12% hits; further: potency means the concentration at half of the fitted maximal effect; on the % scale 0 is the no-effect control and ±100 the full control effect; nearly all actives have a fitted effect of over 55% in size
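Chicken DT40 Tdp1-/- cells complemented with human TDP1, 400 cells/well, exposed to compounds plus 20 nM camptothecin for at least 48 h at 37 C; viability read as ATP content by CellTiter-Glo luminescence.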
DT40 TDP1 no CPT: qHTS for Inhibitors of human tyrosyl-DNA phosphodiesterase 1 (TDP1): qHTS in cells in absence of CPT; AID 686978, 2013; Potency, µM (series often up to 46.2 µM), for inactives: at the highest dose activity change, negative = growth inhibition, hits mostly inhibitors; DT40 Tdp1-/- hTDP1 cells, no CPT, ATP luminescence, 48 h; 420,000 compounds, 15% hits; further: potency means the concentration at half of the fitted maximal effect; on the % scale 0 is the no-effect control and ±100 the full control effect; nearly all actives have a fitted effect of over 55% in size
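Readout: luminescence from CellTiter-Glo after 30 min in the dark at RT. Cells: DT40 Tdp1-/- with stable hTDP1, 400/well. Exposure: compounds alone, ≥48 hr, 37 °C.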
SW480 rereplic: A quantitative high throughput screen for small molecules that induce DNA re-replication in SW480 colon adenocarcinoma cells; 340,000 compounds, 1.8% hits; SW480 DNA re-replication, Hoechst DNA content imaging, 48 h; Potency, µM (top dose mostly 46.1 µM), for inactives: top-dose re-replication activation, actives largely listed as activators; further: potency means the concentration at half of the fitted maximal effect; % of control where 0% means no effect; nearly all actives have a fitted effect of over 55% in size
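Image-based read-out: total Hoechst fluorescence of nuclei (405 nm excitation, 500-530 nm emission), with hits raising the fraction of high-intensity nuclei. SW480 colon cells incubated 48 hr with compounds at 37 C.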
MCF10A rereplic: A quantitative high throughput screen for small molecules that induce DNA re-replication in MCF 10a normal breast cells; AID 624296, 2012; 350,000 compounds, 2.9% hits; Potency, µM (top dose mostly 46.1 µM), without a hit: top-dose activity, positive = re-replication, usual class: activators; MCF 10A DNA re-replication, Hoechst nuclear intensity, 48 h; further: potency means the concentration at half of the fitted maximal effect; % of control where 0% means no effect; nearly all actives have a fitted effect of over 50% in size
Active calls of the source: *; [ ] = remark or other dose. Sampled rows, rich in hits. Any-hit rate of the full collection: about 19%. Unless noted, the call rests on the fitted dose curve; in most records, active means well fitted curve in the direction sought with a large enough effect; inconclusive means small, poorly fitted or top-dose-only effect, or another doubt; inactive means no such curve, though single readings can be large; an effect the other way counts as inactive or inconclusive.

Results for Cc1ccc(NC(=O)N2CCc3cc(S(=O)(=O)N4CCC(C)CC4)ccc32)cc1C ?
DT40 TDP1 CPT: 6%; DT40 TDP1 no CPT: -23%

How did CCC1=C(OC(=O)N(CC)CC)N2C(=O)OC(=NCCc3c[nH]c4ccccc34)[C@]2(Cc2ccccc2)[C@H]2C1=CC[C@H]1C(=O)NC(=O)[C@H]12 do in these assays?
IL-1B inflam inh: inconclusive; Chronic BCR inh: inconclusive; DT40 TDP1 CPT: inconclusive; DT40 TDP1 no CPT: 16µM*; SW480 rereplic: -9%; MCF10A rereplic: inconclusive

What do the screens show for `Oc1ccc(Cl)cc1C1C=C(c2ccc3c(c2)OCO3)NC(c2ccc(Br)cc2)N1` (configuration not stated)?
DT40 TDP1 CPT: 16µM*; DT40 TDP1 no CPT: inconclusive

What do the screens show for `Oc1ccccc1Nc1nc(-c2ccccc2O)nc2ccccc12`?
IL-1B inflam inh: 29; Chronic BCR inh: 3%; DT40 TDP1 CPT: -2%; DT40 TDP1 no CPT: -30%; SW480 rereplic: -2%; MCF10A rereplic: 4%

What do the screens show for `CCn1cc(C(=O)N2CCCC(C(=O)c3cccc(C(F)(F)F)c3)C2)cn1` (configuration not stated)?
IL-1B inflam inh: 29; DT40 TDP1 CPT: inconclusive; DT40 TDP1 no CPT: inconclusive

How did CC1CCN(C(=O)Nc2ccc3nc(-c4ccco4)c(-c4ccco4)nc3c2)CC1 do in these assays?
DT40 TDP1 CPT: 11µM*; DT40 TDP1 no CPT: inconclusive

What do the screens show for `COc1ccc(CN2C[C@@H](CO)O[C@@H](n3cnc4c(NCc5ccc(F)cc5)ncnc43)C2)cc1`?
IL-1B inflam inh: 28; DT40 TDP1 CPT: inconclusive; DT40 TDP1 no CPT: inconclusive

How did CCC(=O)N1c2ccccc2CC1C(=O)NCc1cccc(OC)c1OC (configuration not stated) do in these assays?
DT40 TDP1 CPT: inconclusive; DT40 TDP1 no CPT: -16%

Results for COc1ccccc1-c1cncnc1-n1ccnc1 ?
DT40 TDP1 CPT: -6%; DT40 TDP1 no CPT: -27%

Results for CCCCCCn1c(=O)n2n(c1=O)[C@@H]1CN(S(=O)(=O)c3ccc(C)cc3)C[C@]1(O)[C@@H](OC(=O)NCc1ccccc1)C2 ?
IL-1B inflam inh: -71*; DT40 TDP1 CPT: inconclusive; DT40 TDP1 no CPT: inconclusive

What do the screens show for `COc1ccc(-c2csc3ncnc(N4CCN(S(=O)(=O)c5cccs5)CC4)c23)cc1`?
IL-1B inflam inh: 2; Chronic BCR inh: inconclusive; DT40 TDP1 CPT: inconclusive; DT40 TDP1 no CPT: inconclusive; SW480 rereplic: inconclusive; MCF10A rereplic: 25%

How did CC(C)c1ccc(C(=O)NC(=S)NCc2cccnc2)cc1 do in these assays?
IL-1B inflam inh: -15; Chronic BCR inh: inconclusive; DT40 TDP1 CPT: inconclusive; DT40 TDP1 no CPT: 16µM*; SW480 rereplic: -6%; MCF10A rereplic: inconclusive

What do the screens show for `COc1ccccc1C(=O)Nn1c(C)nc2ccccc2c1=O`?
IL-1B inflam inh: -6; Chronic BCR inh: 0%; DT40 TDP1 CPT: 10µM*; DT40 TDP1 no CPT: inconclusive; SW480 rereplic: 1%; MCF10A rereplic: -1%

How did COCCn1c(SCC(=O)c2ccc(C)cc2)nc2cc(C(=O)NC3CCCC3)ccc2c1=O do in these assays?
DT40 TDP1 CPT: 6%; DT40 TDP1 no CPT: -4%
